Measurements from PubChem BioAssay (NCI).
The panel holds about 79,000 compounds, 15% with a hit somewhere; the sample as a whole holds those more often. Unmarked numbers belong to inactive results. The source made the active and inactive calls. Rule as the data show it: active = growth inhibition above about 70%; inactive = the rest.

Test: NCI Yeast Anticancer Drug Screen. Data for the sgs1 mgt1 strain (AID 161);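 also: 0% = growth of cultures given vehicle only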
Conditions: S. cerevisiae sgs1 mgt1 strain, at 50.0 µM, hits give high values
Procedure: Growth inhibition of yeast strains with defined genetic alterations is measured as a screen for potential anti-cancer activity. Selected strains with alterations in DNA damage repair or cell cycle control were exposed to compounds and growth inhibition was measured relative to vehicle treated controls. The strain used in this assay is sgs1 mgt1

SMILES | growth inhibition
CCN(CC)CCCC(C)NC(=S)N/N=C(\C)c1ccccn1 (stereo not given) | 41%
ClCc1cccc2c(CCl)cccc12 | 0.9%
COCC(N)=O | 15.2%
O=C(c1ccc(Cl)cc1)N1CCCCC1 | -17.6%
C=C1CC2(OC1=O)C(=O)N(C)c1ccc(I)cc12 (stereo not given) | 92.1% (active)
CSc1cnc2ccccc2n1 | -10.6%
CC(=O)NC(CCc1ccc(Cl)c(Cl)c1)c1cccc(O)c(=O)c1 (stereo not given) | 86% (active)
C/C(O)=C(/C=N/C(=S)Nc1ccccc1)C(=O)Nc1ccccc1C | 40.3%
Cc1cc2nc(C)c(C)nc2cc1C | -27.2%
N#C/C(=C\c1ccc2c(c1)OCO2)c1ccccc1 | 3.15%
C=CCOc1ccc(Cl)cc1Cl | -0.45%
S=C=Nc1ccc2ccccc2c1 | -5.9%
CCCCNc1ccc(-c2ccc(NCCCC)cc2)cc1 | -3.8%
CCOC(=O)CSCCC#N | -5.05%
O=S(Cc1ccccc1)/C(=C/NC(=S)Nc1cc(Cl)ccc1Cl)c1ccccc1 (stereo not given) | 14.4%
ClCC(Cl)C1CCC(Cl)C(Cl)C1 (stereo not given) | -7.85%
Nc1nc2nnc(-c3ccccc3)c(-c3ccccc3)n2n1 | 6.4%
COC1OC(CO)C(OC)C(O)C1O (stereo not given) | 0.2%
COc1ccc(NNS(=O)(=O)O)cc1 | 21.7%
c1ccc2[nH]c(Cc3nc4ccccc4[nH]3)nc2c1 | 50.4%

SMILES | growth inhibition
CSCCC(NC(=O)C(Cl)Cl)C(=O)O (stereo not given) | -4.1%
Nc1ccn(C2OC(CO)C(O)C2F)c(=O)n1 (stereo not given) | 11.9%
Nc1ncnc(Nc2ccc(C(F)(F)F)cc2)n1 | 1.35%
Cc1[nH]nc(C(N)=O)c1[N+](=O)[O-] | 20.2%
COC(=O)C1(CC(C)=O)NC(=S)NC(=O)C1C#N (stereo not given) | -36.3%
O=C1NC(=O)/C(=C\c2ccncc2)N1 | -0.3%
CC(O)C(F)(F)C(F)(F)C(F)(F)F (stereo not given) | 19.9%
OCCOc1ccc(-c2cc(-c3ccccn3)nc(-c3ccccn3)c2)cc1 | 43%
CCCc1cccc(CCC)c1NC(=O)Nc1cc(Cl)cc(Cl)c1 | 47.5%
O=C(c1ccccc1O)N1CCCC1 | 19.9%
c1ccc(Oc2c3ccccc3nc3ccccc23)cc1 | -13.2%
Cc1cc2c(C(C)C)c(O)c(O)c(C=Nc3ccccc3[N+](=O)[O-])c2c(O)c1-c1c(C)cc2c(C(C)C)c(O)c(O)c(C=Nc3ccccc3[N+](=O)[O-])c2c1O | -19.6%
N#C/C(=C\c1ccc(C#N)cc1)C(=O)c1ccccc1 | 16.4%
O=S(Cc1ccccc1)/C(=C/NC(=S)Nc1ccccc1)c1ccccc1 (stereo not given) | -40.1%
CCOC(=O)C(C#N)=C1CCN(C)CC1 | -0.75%
Cc1ccc(C)c(CN(C)C)c1O | 4.9%
CCOC(=O)Nc1nccs1 | -5.3%
Cn1c(=O)c2[nH]c(CCCCC(=O)O)nc2n(C)c1=O | -34.1%
FC(F)(F)c1cc(NC2=NCCN=C(Nc3cc(C(F)(F)F)cc(C(F)(F)F)c3)SS2)cc(C(F)(F)F)c1 | -10.8%
CC(=O)NNC(=S)/N=C\C(C(=O)c1ccccc1)=C(/O)c1ccccc1 | -14.4%
